Spn MK inh = S. pneumoniae mevalonate kinase inhibition. purified MK, PK/LDH-coupled NADH absorbance 340 nm. inhibition, % at 10 µM. 65,000 tested, 0.48% active. AID 555;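 active = ranked among the strongest by inhibition in the single 10 µM screen, a fixed top-ranked set picked for dose follow-up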
PMK inhibit = S. pneumoniae PMK inhibition; purified PMK, PK/LDH-coupled NADH absorbance 340 nm; inhibition, % at 10 µM; 65,000 tested, 0.49% active;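 active = top-ranked compounds by inhibition in the single 10 µM screen, taking a fixed number of the strongest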
A340 absorber = compounds absorbing at 340 nm; 65,000 tested, under 10 active; compound absorbance at 340 nm, fold over control; fold change at 10 µM;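 active = at 10 µM dose, initial 340 nm absorbance at least 2 fold that of control wells; inactive = change under 2 fold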;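 note: initial absorbance extrapolated from kinetic A340 decline of NADH oxidation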
Spn DPM-DC inh = S. pneumoniae DPM-DC inhibition. 65,000 tested, 0.49% active. calls only at 10 µM. purified DPM-DC, PK/LDH coupled NADH fluorescence;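 active = the 320 compounds with the highest percent inhibition in the single-dose primary screen, excluding strongly autofluorescent ones, cut at about 32% in these data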;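 note: kinetic rate of NADH fluorescence loss reporting ADP formed by the decarboxylase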
Autofluor 339 = intrinsic fluorescence of library compounds, ex339/em460 – biochemical, MLSMR library, data from DPM-DC assay, artefact control, profiling panel; fluorescence fold increase at 10 µM; compound autofluorescence, ex339/em460 nm, NADH buffer; hits give high values; 1 = no-compound wells, NADH background; 65,000 tested, 5.5% active;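 active = at 10 µM, mean starting fluorescence two-fold or more over control wells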;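 note: signal is the first read of a kinetic run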
NADH enzymes = inhibitors of enzymes used to reach an NAD/NADH endpoint; coupled PK/LDH NADH assays, four targets; IC50, µM (top dose mostly 10 µM); 65,000 tested, 0.02% active;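 active = single-dose screening hits from any of four coupled enzyme assays that gave an IC50 when retested across doses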;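 note: the DPM-DC format reads NADH fluorescence rather than 340 nm absorbance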
Large screens that a line does not name were inactive. The list is not random: actives were taken first. Their share in the collection is about 6.3%.

COc1ccc(CCNC(=O)CSc2nnnn2-c2ccccc2OC)cc1OC	none
CCOC(=O)N1CCC(NC(=O)c2ccc3c(c2)N(C)CCS3)CC1	Autofluor 339 3.4 (not shown: Spn DPM-DC inh)
Cc1ccc2nc(-c3cccnc3)oc2c1	Autofluor 339 2.7
COc1ccc(C(CC(=O)O)NC(=O)OC(C)(C)C)cc1 (stereo not given)	none
O=C1CN(C(=O)CSc2nnnn2-c2ccc(Cl)cc2)c2ccccc2N1	none
Cc1nnc2sc(-c3ccc(NC(=O)c4ccc(-c5ccc(Br)cc5)o4)cc3)nn12	Autofluor 339 3.7 (not shown: Spn DPM-DC inh)
CC1CN(C(=O)c2cccs2)CCN1C(=O)c1cccs1 (stereo not given)	none
CC(=O)c1c(C)nn(CC(O)Cn2c3c(c4cc(C)ccc42)CCCC3=O)c1C (stereo not given)	Autofluor 339 5.2 (not shown: Spn DPM-DC inh)
CN1CCN(Cc2c(O)ccc3c(=O)c(Oc4ccccc4Cl)c(C(F)(F)F)oc23)CC1	none
Cc1cc(C)n(-c2nc(NCCCO)c3c4c(sc3n2)CCCC4)n1	Autofluor 339 2.6
O=C(NC1CCCC1)c1ccc(S(=O)(=O)N2CCCC2)cc1	Autofluor 339 2.1
N#CC(c1nc2ccccc2nc1N1CCCC1)S(=O)(=O)c1cccs1 (stereo not given)	Autofluor 339 2.7
Cc1ccc2nc(-c3ccccc3)cn2c1	Autofluor 339 2.9
COc1nc2c(C)cccc2cc1-c1noc(-c2ccncc2)n1	none
O=C(Nc1ccc(S(=O)(=O)NC2CCCC2)cc1)c1cnccn1	none
COCCn1c(=NC(=O)CSCC(=O)Nc2cc(C)on2)sc2cc(C(=O)OC)ccc21	none
Cc1cc(=O)[nH]c2c(C)c(N)ccc12	Autofluor 339 3.9 (not shown: Spn DPM-DC inh)
CCOc1ccccc1-c1nc(C(N)=O)c2[nH]c(=O)n(-c3cccc(C)c3)c2n1	Autofluor 339 2.5
C1CCC(c2nn3c(-c4n[nH]c5c4CCC5)nnc3s2)CC1	none
CCCS(=O)(=O)N1CCCC(C(=O)NCC2CCCO2)C1 (stereo not given)	none
C=CCOC(=O)COc1ccc2c(C)c(C)c(=O)oc2c1C	Autofluor 339 2.4 (not shown: Spn DPM-DC inh)
O=c1cc(CSc2nnnn2-c2ccccc2)[nH]c2[nH]n(-c3ccccc3)c(=O)c12	none
CCOC(=O)c1nn(-c2ccc3c(c2)OCO3)cc1O	Autofluor 339 2.11 (not shown: Spn DPM-DC inh)
Cc1cccc(C)c1NC(=O)c1ccc(-n2cnnn2)cc1	none
CCc1cc(=O)oc2c(CN3CCN(C)CC3)c(O)c(Cl)cc12	Autofluor 339 2.47 (not shown: Spn DPM-DC inh)
CCOC(=O)c1nn(-c2ccccc2)c(=O)c2c(N)scc12	none
Cc1cc(NC(=O)COC(=O)C(Nc2ccc(C(F)(F)F)cc2Cl)C(C)C)no1 (stereo not given)	none
CCC(c1nnnn1CCc1ccccc1)N1CCN(c2ccc(OC)cc2)CC1 (stereo not given)	none
O=C(c1cccc(S(=O)(=O)NCCOc2ccccc2)c1)N1CCN(c2ncccn2)CC1	none
CC(Sc1ccc2nnc(-c3ccc(F)cc3)n2n1)C(=O)O (stereo not given)	none
CCOC(=O)COc1ccc2c(c1)C(=O)CC(C)(c1cccnc1)O2 (stereo not given)	Autofluor 339 4.8 (not shown: Spn DPM-DC inh)
CCOC(=O)Nc1ccc2c(CN3C(=O)NC4(CCCC4)C3=O)cc(=O)oc2c1	Autofluor 339 3.3 (not shown: Spn DPM-DC inh)
C=CCNc1oc(-c2ccc(OC)cc2)nc1C#N	Autofluor 339 3.7 (not shown: Spn DPM-DC inh)
CCCc1nc2oc3c(NCCN(C)C)ncnc3c2c2c1CCCC2	none
O=C(NCCn1ccc2ccccc21)c1ccc2c(c1)OCO2	Autofluor 339 2.1 (not shown: Spn DPM-DC inh)
CCN(CC)CCNC(=O)c1cc2c(-c3ccc(Cl)cc3)nn(C)c2s1	Autofluor 339 2.1 (not shown: Spn DPM-DC inh)
Oc1ccc(N=Cc2ccc(-c3cccs3)s2)cc1	Autofluor 339 2.2 (not shown: Spn DPM-DC inh)
C=CCn1c(NCc2ccc3c(c2)OCO3)nc2ccccc21	none
C=CCn1c(=N)c(C(=O)NCCCOC)cc2c(=O)n3cccc(C)c3nc21	Autofluor 339 2.3 (not shown: Spn DPM-DC inh)
CCOC(=O)c1cc2c(=O)n3ccccc3nc2n(C(C)C)c1=NC(=O)c1ccncc1	Spn DPM-DC inh active
CC1=C(C(=O)OC(C)C)C(C)C(C(=O)OC(C)C)=C(C)N1	none
O=C(O)c1ccccc1C(=O)NCc1ccccc1	none
Cc1n[nH]c(C)c1-c1nc2ccccc2[nH]1	none
O=C(NCc1ccco1)c1cc2cc3ccc(Cl)cc3nc2o1	none
CC(C)c1nc(N2CCOCC2)c(C#N)c2c1CCCC2	Autofluor 339 2.1 (not shown: Spn DPM-DC inh)
CC1CCN(C2CC(=O)N(c3ccc(Br)cc3Br)C2=O)CC1 (stereo not given)	none
Cc1nn(-c2ccccc2)c2sc(C(=O)N(CC(=O)NC3CCCC3)Cc3ccco3)cc12	none
NC(=O)C1CCCN(C(=O)Nc2cccc3ccccc23)C1 (stereo not given)	Autofluor 339 2.3
CCOC(=O)c1nn(-c2cc(C(=O)OC)cc(C(=O)OC)c2)cc1O	none
COCCn1nnnc1C(c1cc2cc(OC)ccc2[nH]c1=O)N1CCC(Cc2ccccc2)CC1 (stereo not given)	Autofluor 339 2.14
Cc1ccc2nc(-c3ccc(S(=O)(=O)N4CCOCC4)cc3)cn2c1	Autofluor 339 3 (not shown: Spn DPM-DC inh)
c1ccc(-c2noc(-c3ccco3)n2)nc1	none
O=C(NCCCN1CCN(c2ccccc2F)CC1)C1CCC(=O)N1C1CCCC1 (stereo not given)	none
Cc1cc(OCC(=O)C(C)(C)C)c2c(C)c(C)c(=O)oc2c1	Autofluor 339 2.1 (not shown: Spn DPM-DC inh)
CCOC(=O)c1[nH]c2cc(OC)c(OC)cc2c1NC(=O)CN1CCN(C)CC1	Autofluor 339 3.6 (not shown: Spn DPM-DC inh)
COc1ccc(-c2c(C)oc3c(CN4CCN(C)CC4)c(O)ccc3c2=O)cc1	Autofluor 339 2.2 (not shown: Spn DPM-DC inh)
O=C(O)[C@@H](c1ccccc1)N1Cc2ccccc2C1=O	Spn MK inh 72
O=C(O)c1cc(=O)c2c(OCC(O)COc3cccc4oc(C(=O)O)cc(=O)c34)cccc2o1	none
N#Cc1nc(-c2ccc(OCc3ccc(Cl)cc3)cc2)oc1NCCCn1ccnc1	none
NC(=O)c1oc2ccccc2c1NC(=O)c1nc2ccccc2s1	Autofluor 339 2.65
CC(C)CNc1oc(-c2ccc(F)cc2)nc1C#N	Autofluor 339 2.4 (not shown: Spn DPM-DC inh)
